This is an account of results in ChEMBL document CHEMBL1157539, “Thousands of chemical starting points for antimalarial lead identification” (Nature, 2010).

Common to all, as to type: functional
The test system of experiment [1] is Plasmodium falciparum. As to the kind of experiment: GSK_TCMDC: Inhibition of Plasmodium falciparum 3D7 in whole red blood cells, using parasite LDH activity as an index of growth. Test compounds present at 2uM.
The subject of experiment [2] is Plasmodium falciparum. As to the kind of experiment: GSK_TCMDC: Inhibition of Plasmodium falciparum Dd2 in whole red blood cells, using parasite LDH activity as an index of growth. Test compounds present at 2uM.
The test system of experiment [3] is HepG2. As to the kind of experiment: GSK_TCMDC: Percent inhibition of human HepG2 cell line. Test compounds present at 10uM.

A word on the Inhibition: it is the change of the read-out against control, counted positive when it falls. Low readings indicate a response near the control, high ones a response far below the control. Turning to `COCCNCc1cccc(-c2ccc(CNC3CCN(Cc4ccccc4)CC3)cc2)c1.O=C(O)C(F)(F)F`, the Inhibition in experiment [1] is reported as 100%; in experiment [2], 97%; in experiment [3], 34%.
With `OC(CNc1ccnc(Nc2cccc(Cl)c2)n1)c1ccccc1C(F)(F)F` (stereo unspecified), the results for the Inhibition in experiment [1], in experiment [2] and in experiment [3] were 95%, 36% and 40%, respectively.
On the same counts, the results for `Cc1nc2ccc3ccc(CNc4ccc(C(=O)N[C@@H](CCC(=O)O)C(=O)N[C@@H](Cc5cccs5)C(=O)O)c(F)c4)cc3c2c(=O)[nH]1` are 97%, 96% and 43%.
Consider `CCN(CC)CCN(Cc1ccc(-c2ccc(C(F)(F)F)cc2)cc1)C(=O)c1ccc(-c2ccc(NC(=O)OC)cc2C)cc1`, for which the Inhibition in experiment [1] amounted to 93%; in experiment [2], 42%; in experiment [3], 66%.
On to `Cc1cc(N2CCCC2)nc(Nc2ccc(NC(=O)c3ccc4c(c3)OCO4)cc2)n1`, for which the Inhibition was determined as 100% in experiment [1], 67% in experiment [2] and 26% in experiment [3].
As for `CC(C)(C)n1nnnc1C(c1cccnc1)N(Cc1ccccc1)Cc1ccc(Cl)cc1` (stereo unspecified), the Inhibition is 96% in experiment [1], 17% in experiment [2] and 0% in experiment [3].
For `CN(C)Cc1cccc(-c2ccc(NC(=O)c3ccc4c(=O)n(CC5CCCO5)cnc4c3)cc2)c1` (stereo unspecified) the same measures were 97%, 14% and 28%.
Take `COc1ccc(CCn2c(=N)c(C(=O)NCc3cccnc3)cc3c(=O)n4cccc(C)c4nc32)cc1`: the Inhibition in experiment [1] stood at 92%; in experiment [2], 12%; in experiment [3], 5%.
In the case of `Cc1c(Cc2ccccc2Cl)cnc2nc(N)nc(N)c12.Cl`, the Inhibition in experiment [1] stood at 91%; in experiment [2], 96%; in experiment [3], 67%.
As to `COc1cc(C)ccc1N1CCN(CCCCNC(=O)c2ccc(NC(=O)c3ccc(Cl)cc3)cc2)CC1`, the figures for the Inhibition in experiment [1], in experiment [2] and in experiment [3] were 99%, 31% and 30%, respectively.
With `Cc1ccc(-n2cc(CNCCc3nc(C)c[nH]3)c(-c3ccc(F)cc3)n2)cc1`, the Inhibition was found to be 86% in experiment [1], 12% in experiment [2] and 15% in experiment [3].
On to `COc1ccccc1C1CN(CCNC(=O)c2nc(C)c[nH]2)Cc2ccccc2O1` (stereo unspecified), for which the Inhibition in experiment [1] is reported as 90%; in experiment [2], 86%; in experiment [3], 4%.
For the molecule `Cc1onc(-c2c(Cl)cccc2Cl)c1C(=O)N1CCc2cc3nccc(N4CCN5CCC[C@H]5C4)c3cc21`, the Inhibition in experiment [1] stood at 100%; in experiment [2], 58%; in experiment [3], 3%.
Take `CCc1c(CCNCCCCCCNCCc2ccc3c(c2C)OCO3)ccc2c1OCO2.Cl`: the Inhibition in experiment [1] is 100%; in experiment [2], 7%; in experiment [3], 59%.
`CCOC(=O)N1CCN(CCCCNc2c3ccc(Cl)cc3nc3ccc(OC)cc23)CC1.Cl`: the Inhibition in experiment [1] is reported as 100%; in experiment [2] it was 98%; in experiment [3] it was 25%.
Take `Fc1ccc2[nH]c(-c3cccc(-c4cccc(CNCc5cnn(-c6ccccc6)n5)c4)c3)nc2c1.O=C(O)C(F)(F)F`: the Inhibition was 91% in experiment [1], 57% in experiment [2] and 18% in experiment [3].
As for `CC1(C)N=C(N)N=C(N)N1OCc1cc2ccccc2cc1CON1C(N)=NC(N)=NC1(C)C`, the results for the Inhibition in experiment [1], in experiment [2] and in experiment [3] were 92%, 51% and 0%, respectively.
For `CCN(CCC1(c2ccc(Cl)c(Cl)c2)CN(C(=O)c2cc(OC)c(OC)c(OC)c2)CCO1)C1CC2c3ccccc3CC21` (stereo unspecified), the Inhibition in experiment [1] came to 80%; in experiment [2] it was 65%; in experiment [3], 26%.
With `CN(C)Cc1cccc(-c2ccc(Nc3nccc(NCC(O)c4ccccc4)n3)cc2)c1` (stereo unspecified), the Inhibition in experiment [1] came to 100%; in experiment [2], 77%; in experiment [3] it was 75%.
`COc1ccc2[nH]c(C(=O)Nc3ccc4[nH]c(-c5ccccc5)nc4c3)cc2c1.O=C(O)C(F)(F)F`: the Inhibition in experiment [1] amounted to 96%; in experiment [2] it was 23%; in experiment [3], 51%.
With `Cl.c1ccc(COc2ccc(Nc3ncnc4cnc(-c5ccc(CN6CCCCC6)o5)cc34)cc2)cc1`, the Inhibition in experiment [1] is listed as 90%; in experiment [2], 13%; in experiment [3] it was 0%.
With `COc1cccc(CNC(=O)c2cccc(-c3ccc(CN4CCC(N5CCCC5)CC4)cc3)n2)c1.O=C(O)C(F)(F)F`, the values for the Inhibition in experiment [1], in experiment [2] and in experiment [3] were 100%, 76% and 16%, respectively.
On the same counts, the results for `OC(CN1CCN(Cc2ccccc2)CC1)Cn1c(-c2ccccc2)c(-c2ccccc2)c2ccccc21` (stereo unspecified) are 98%, 97% and 0%.
On to `COC(=O)c1cccc(NC(=O)NC2CCN(c3ccnc(Nc4cc(OC)c(OC)c(OC)c4)n3)C2)c1` (stereo unspecified), for which the values for the Inhibition in experiment [1], in experiment [2] and in experiment [3] were 99%, 68% and 7%, respectively.
On the same counts, the results for `Cc1nc2ccc(-c3nc4cc(N)ccc4[nH]3)cc2[nH]1` are 94%, 80% and 6%.
On the same counts, the results for `COc1ccc(-c2nonc2NC(=O)c2cccc(Cl)c2)cc1OC` are 98%, 63% and 41%.
`COc1ccc(-c2cccc(NC(=O)c3cccc(Cl)c3)c2)cc1CN(C)CCN(C)C.O=C(O)C(F)(F)F`: the Inhibition in experiment [1] amounted to 100%; in experiment [2] it was 73%; in experiment [3], 32%.
